hgDAF-12 ag = H. glycines DAF-12 receptor agonists, primary screen, cell-based, luminescence, HEK293, GAL4 fusion, UAS-luciferase. Nuclear hormone receptor DAF-12 (Heterodera glycines), GAL4 fusion. HEK293 GAL4-hgDAF12 UAS-luciferase reporter, agonist luminescence; normalized to butyrate control. activation, % at 6.8 µM. hit rate 1.8% among 370,000;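 active means activation above a cutoff set at the mean of all screened compounds plus 3 SD, cut at about 10% in these data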;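 further: 0% = DMSO wells and 100% = sodium butyrate wells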
AHR act = AHR activators, primary screen, cell-based, luminescence, luciferase reporter, human; Aryl hydrocarbon receptor (Homo sapiens), P35869; AHR-responsive luciferase reporter cells; activation, % at 5 µM; hit rate 2.5% among 320,000; AID 2796, 2010; in the data active means activation above about 47%;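 further: 0% = vehicle wells and 100% = reference agonist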
hcDAF12 agonist = H. contortus DAF-12 nuclear receptor activators, primary screen, cell-based, luminescence, HEK293, lit1-tk-luc reporter | HEK293 hcDAF-12 lit1-tk-luc reporter; 0% DMSO, 100% Δ7-dafachronic acid | activation, % at 6.8 µM | hit rate 1.4% among 370,000 | AID 652067, 2013;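 active means activation above the mean of all tested compounds plus 3 SD, cut at about 5.5% in these data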;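 further: 100% = response to 3 µM Δ7-dafachronic acid high control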
DAX1 inh-1 = DAX1 (NR0B1) inhibitors on StAR promoter, primary screen, cell-based, luminescence, SF-1 (NR5A1), full-length DAX-1. inhibition, % at 6.8 µM. HEK293T StAR-luciferase reporter, SF-1/DAX-1 repression relief. hit rate 1.1% among 370,000. AID 652010, 2013;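 active means inhibition above the mean over all tested compounds plus 3 SD, cut at about 3.6% in these data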;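 further: 0% = DAX-1 cells with DMSO and 100% = cells lacking DAX-1 with DMSO; higher inhibition means more luminescence from relief of DAX-1 repression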
ssDAF-12 act = S. stercoralis DAF-12 nuclear receptor activators, primary screen, cell-based, luminescence, HEK293, GRIP1 co-expression, lit1-tk-luc | hit rate 1% among 370,000 | activation, % at 6.8 µM | HEK293 ssDAF-12/GRIP1 lit1-tk-luc reporter; % of 3 µM dafachronic acid response | Nuclear hormone receptor DAF-12 (Strongyloides stercoralis);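 active means activation above the mean over all tested compounds plus 3 SD, cut at about 0.9% in these data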;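 further: 0% = DMSO-only wells and 100% = 3 µM delta7-dafachronic acid wells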
DAX1 inh-2 = DAX1 (NR0B1) inhibitors, primary screen, cell-based, HEK293, Gal4-DAX1, luciferase luminescence; inhibition, % at 6.75 µM; HEK293 Gal4-DAX1 luciferase reporter; hit rate 0.99% among 340,000; AID 504766, 2011; Nuclear receptor subfamily 0 group B member 1 (Homo sapiens), P51843;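 active means inhibition above the mean over all tested compounds plus 3 SD, cut at about 4.2% in these data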;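 further: 0% = DAX1-transfected cells with DMSO and 100% = empty-vector control cells with DMSO; inhibition shows as a rise in luminescence from relieved DAX1 repression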
Active calls of the source: *; · = no result given. An excerpt weighted towards active compounds, which were near 5.7% of everything screened.

SMILES	hgDAF-12 ag	AHR act	hcDAF12 agonist	DAX1 inh-1	ssDAF-12 act	DAX1 inh-2
CC1CCN(C(=O)CSc2nc(N)c(NC(=O)c3ccccc3)c(=O)[nH]2)CC1	-2	-2	1	0	-1	0
CCN(CC)c1ccc(NC(=O)c2ccco2)cc1	13*	2	4	4.1*	0	1
Cc1ccc(-c2nnc(NCCCO)c3ccccc23)cc1	-2	2	0	0	-2	2
c1ccc(NC(c2ccccc2)c2ccncc2)cc1 (stereo not drawn)	1	2	0	0	1.4*	2
COc1ccc(CC(=O)Nc2ccc(/C(C)=N/NC(=O)c3ccc(OC)cc3OC)cc2)cc1	2	·	-2	0	0	0
CCOc1ccc(N2CC(=O)N/C2=N\c2nc(C)cc(C)n2)cc1	0	50*	-2	0	-2	0
O=c1cc(Cl)[nH]c(=O)n1CCNc1ncc(C(F)(F)F)cc1Cl	11*	19	5	1	-1	2
C[C@@H]1CN([C@H](C)CO)C(=O)c2ccccc2-c2ccccc2CO[C@@H]1CN(C)C(=O)Nc1ccccc1	0	·	-1	0	-1	·
Cc1cc(SCC(=O)NCCN2C(=O)CSC2=O)nc2c(C)cccc12	0	30	0	-1	-1	-1
Cc1ccc(/C(N)=N/OC(=O)c2ccc(Cl)cc2Cl)cc1	-3	32	2	0	-1	4.7*
O=C(CN(Cc1ccccc1Cl)C(=O)CNS(=O)(=O)c1ccc(F)cc1)NCC1CCCO1 (stereo not drawn)	-1	-1	-1	0	0	0
Cc1cnc(N=Nc2ccccc2)[nH]1	-1	·	1	0	0	1
COc1ccc2[nH]c(=O)c(CNc3cc(C)ccc3C)cc2c1	3	15	3	0	-1	2
NS(=O)(=O)c1ccc(NC(=O)CSC2CCCCC2)cc1	2	3	-1	1	-1	0
Cc1ccc(NC(=O)c2cnccn2)cc1	7	-3	4	3	-1	4
Clc1ccccc1-c1nc2ccccc2[nH]1	8	12	1	0	0	1
CC(C)(C)NC(=O)NC(=O)COc1ccccc1C#N	9	3	2	3	0	5.1*
FC(F)(F)c1ccccc1Cc1c(-c2cccc(Br)c2)nc2c3ccccc3ccn12	9	·	5.8*	1	1.4*	·
CCc1cc2cc3c(cc2nc1SCC(=O)N1CCN(C(=O)c2ccco2)CC1)OCO3	-1	18	-3	-1	-2	-1
C=CCn1cnc2c(nnn2-c2cc(C)cc(C)c2)c1=O	0	10	-2	0	-2	0
CC(=O)C1=C(C)NC(SCC(=O)c2ccc(F)cc2)=C(C#N)C1c1ccco1 (stereo not drawn)	-1	64*	-6	-1	-1	-2
N#Cc1ccccc1NC(=O)CSc1nnc(-c2ccccc2)n1-c1ccccc1	0	65*	3	-1	0	0
Cc1cccc(C(=O)Nc2ccc3c(c2)nc(C)n3C)c1	9	-3	3	3	0	1
O=S(=O)(NCCCc1ccccc1)c1ccc(F)c(F)c1	1	-1	-2	0	-1	4.8*
O=C(N/N=C/c1cccs1)c1c[nH]c2ccccc12	6	154*	3	1	-1	3
Cc1cccc(N2CC(C)Cn3c2nc2c3c(=O)[nH]c(=O)n2C)c1 (stereo not drawn)	-2	0	-2	0	-1	-1
CC(=O)Nc1nc2c(s1)CCc1ccccc1-2	1	44	3	0	0	1
CCc1ccc2nc(NC(=O)c3cc(C)on3)sc2c1	12*	18	5	-1	0	-2
